Data reported in PubChem BioAssay (NCATS).
Records with an inconclusive call do not appear. Calls of active or inactive are those of the source. The call rests on the fitted dose curve; in most records, active means well fitted inhibition curve with a large enough effect; inconclusive means small, poorly fitted or top-dose-only effect; inactive means flat fitted curve, though single readings scatter.

Tests used:
Experiment in all cases: qHTS profiling for inhibitors of Plasmodium falciparum proliferation (AID 504749); further: nearly all actives have a fitted effect of over 60% in size
Conditions in all cases: P. falciparum in erythrocytes, SYBR Green DNA, 72 h; series mostly up to 28.7 µM
CP266 = tested on: CP266
In short: (§1)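 Infected RBCs, 0.3% parasitemia/2.5% Hct final; cpd 72 h, 37 C, 5% CO2; lysis buffer with saponin/triton/SYBR Green I, o/n RT dark; FI 485/535; norm. to artemisinin (0.29 uM) and DMSO.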

CP268 = tested on: CP268
In short: as §1

CP269 = tested on: CP269
In short: as §1

CP286 = tested on: CP286
In short: as §1

CP291 = tested on: CP291
In short: as §1

CP297 = tested on: CP297
In short: as §1

CP305 = tested on: CP305
In short: as §1

CP315 = tested on: CP315
In short: as §1

CP325 = tested on: CP325
In short: as §1

CP329 = tested on: CP329
In short: as §1

CP335 = tested on: CP335
In short: as §1

DFO2036 = tested on: DFO2036
In short: as §1

DIV14 = tested on: DIV14
In short: as §1

DIV17 = tested on: DIV17
In short: as §1

DIV30 = tested on: DIV30
In short: as §1

Dd2 = tested on: Dd2
In short: as §1

ECU = tested on: ECU
In short: as §1

FAB9 = tested on: FAB9
In short: as §1

GB4 = tested on: GB4
In short: as §1

HB3 = tested on: HB3
In short: as §1

ICS = tested on: ICS
In short: as §1

JCK = tested on: JCK
In short: as §1

N140 = tested on: N140
In short: as §1

P93_24 = tested on: P93_24
In short: as §1

P94_40 = tested on: P94_40
In short: as §1

PAD = tested on: PAD
In short: as §1

PC15 = tested on: PC15
In short: as §1

PC26 = tested on: PC26
In short: as §1

PC49 = tested on: PC49
In short: as §1

SC27B = tested on: SC27B
In short: as §1

TAB109 = tested on: TAB109
In short: as §1

TAB113 = tested on: TAB113
In short: as §1

TAB165 = tested on: TAB165
In short: as §1

W2 = tested on: W2
In short: as §1

Measured: Potency

CCCCC/C(C=O)=C/c1ccccc1
inactive: all assays above
